# From PubChem BioAssay AID1508600 (Functional Genomics Laboratory (NCATS/FGL), 2020)
# Out of some 53,000 sequences screened, about 3,700 (7%) were called active. The entries come from a sample that favours actives as a whole. Values without a mark were called inactive.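 Rule for the calls: active = gene knockdowns whose robust z-score for IL-1 alpha signal is at least 2 or at most -2, so actives lie on both sides; inactive = the rest.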
# Assay: Components of the Cytosolic LPS Sensing Pathway: Gene Identification via Genome-wide siRNA Screen;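 note: robust z of the log signal after scaling to non-targeting control siRNA wells of the plate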
# Details: RAW264.7 macrophages, IL-1a HTRF, actives lie on both sides, screened at 100 nM (by protocol), cells primed 5 h with Pam3CSK4 first
# How it was run: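 Using IL-1a HTRF as read-out, the screen measured release from RAW264.7 cells after 48h siRNA knockdown (100 nM), 5 h Pam3CSK4 priming and 24 h cytosolic LipidA. Values were expressed relative to negative-control wells as robust z-scores.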
row,Sequence,z-score
1,GGAAAGAGGAAAUCUUUAGTT against Furin,2.04 (active)
2,GGUGAGCACUAAAUGCAGATT against Cldn16,0.892
3,GGGAUUCACUCUUCUUUAGTT against Sebox,1.97
4,GGUCCACAAUGGCAUCAUATT against Elf4,2.13 (active)
5,GGAAAUGUCAUGACCUUGATT against Tnfaip6,-1.89
6,GCCUGUGCAAAAAGUAGGGTT against Grasp,-0.0182
7,GGCUGGCAAACUCAAAAAATT against Zfp385c,-0.813
8,GGCUGACAGUAACAAGUGGTT against Fignl1,3.72 (active)
9,GGACUGGUUCUUCAGAUCCTT against Depp1,3.31 (active)
10,GGACUAUCCAGGAAUCGUGTT against Ergic3,0.713
11,CGAUCCAUGUUGUAAGCGCTT against Adam39,0.347
12,GUACAAGUGUGGACCCUUATT against Chchd2,0.409
13,GCUCUGCUAACUUACAUCUTT against Mtmr11,1.75
14,GGCAAACUGUCUCUUCAGATT against Pim1,-0.131
15,GGCAAGUUGACCGUGUUUUTT against Dtnb,-0.307
16,GGAAUCAUCUUCAUUGACCTT against Agpat1,0.0827
17,GGAGUUGGAGAAUGACACGTT against Ift88,1.14
18,GCCAUUUGAAGGCUUUUGUTT against D130079A08Rik,-0.555
19,GGAUUAAUUAAUACUUGGCTT against Rps9,0.986
20,GGUGUCUCUCCAGGAUAACTT against Ctrl,-0.511
21,GGGAUUUAAAGCCAACUUGTT against Sfpq,0.62
22,GGAUGAGAGUAAGAUCUCGTT against Vipr2,-0.296
23,GGGUCAAAUCUGACUGCAUTT against Klf10,0.501
24,GGACCUUCCUACGAGAAAATT against Tm2d2,0.0894
25,GCUGAACGGUCUCAAACAGTT against Cdca3,0.395
26,GCAUCACUGGAUUGUGGAUTT against Tm9sf2,0.188
27,GGAAGAGGAGGAGUACAAGTT against Fnbp1,-0.0804
28,GGGAAAAAGGAGAACUUCUTT against Cfap161,-1.12
29,CCUCUUUCGACAAGAGCUCTT against Atp1a3,0.904
